Conditions in all cases: concentration: 1 μM, replicates: in singlicate; n = 1
For assay [1], the system named is SRPK2.
Assay [2] relates to SRPK3.
Assay [3] deals with STK16.
Assay [4] deals with STK33.
Assay [5] has as its system STK35.
The test system of assay [6] is STK36.
Assay [7] deals with STK39.
Assay [8] concerns SYK.
For assay [9], the system named is SgK110.
In assay [10] the test system is T1, TAK1.
T1 construct: gene MAP3K7

For assay [11], the system named is TAOK1.
In assay [12] the test system is TAOK2.
The test system of assay [13] is TAOK3.
Assay [14] has as its system TBK1.
For assay [15], the system named is TEC.
Assay [16] concerns TESK1.
Assay [17] has as its system TGFBR1.
Assay [18] has as its system TGFBR2.
Assay [19] deals with TIE1.
In assay [20] the test system is T2, TIE2.
T2 construct: gene TEK
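Also: KINOMEscan kinase panel screen.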

Turning to `Fc1ccc(-c2nc[nH]c2-c2ccncc2)cc1` [SB-217360], the “%Inh” value came to 0% in [1]; 3% in assay [2]; 14% in assay [3]; 1% in assay [4]; 0% in [5]; 0% in assay [6]. In addition, the “%Inh” value stood at 0% in assay [7]; 33% in [8]; 15% in assay [9]; 0% in assay [10]; 0% in [11]; 40% in assay [12]. For the same compound, the “%Inh” value in assay [13] came out at 7%; in [14], 48%; in assay [15], 0%; in assay [16], 0%; in assay [17] it was 37%; in [18] it was 53%. In addition, the “%Inh” value came out at 0% in assay [19] and 3% in assay [20].
Consider `Cc1cccc2c(-c3ccncn3)c(-c3ccc(F)cc3)nn12` [GW515532], for which the “%Inh” value is reported as 0% in assay [1]; 14% in [2]; 0% in [3]; 0% in [4]; 27% in assay [5]; 0% in assay [6]. Moreover, the “%Inh” value in assay [7], in assay [8], in assay [9], in [10], in [11] and in [12] was 0% each time. For the same compound, the “%Inh” value in [13] is listed as 0%; in assay [14] it was 0%; in assay [15] it was 0%; in assay [16], 17%; in assay [17], 0%; in [18], 23%. The “%Inh” value in assay [19] is listed as 14%; in assay [20], 0%.
As to `CC[C@@H]1CO[C@H](C(=O)Nc2ccccc2)CN1c1cc(-c2ccc3c(N)n[nH]c3c2)nc(NC)n1` [GSK2376236], the “%Inh” value is listed as 0% in assay [1]; 0% in assay [2]; 21% in assay [3]; 2% in [4]; 0% in assay [5]; 0% in assay [6]. Further, the “%Inh” value in [7] was 0%; in [8] it was 0%; in assay [9], 0%; in [10], 6%; in assay [11], 0%; in assay [12], 1%. For the same compound, the “%Inh” value in assay [13] is reported as 0%; in [14], 31%; in assay [15], 0%; in assay [16], 0%; in [17] it was 9%; in assay [18], 0%. Further, the “%Inh” value in assay [19] came to 4%; in [20], 0%.
For the compound `Nc1ncnc2occ(-c3ccc4c(c3)CCN4C(=O)Cc3cc(F)ccc3F)c12` [GSK2645446], the “%Inh” value in assay [1], in assay [2], in assay [3], in assay [4], in [5] and in [6] was 0% throughout. The “%Inh” value in assay [7] stood at 0%; in assay [8] it was 0%; in [9], 0%; in assay [10] it was 17%; in [11] it was 0%; in [12] it was 6%. The “%Inh” value in [13] turned out to be 0%; in assay [14], 10%; in assay [15], 0%; in [16], 0%; in assay [17], 0%; in assay [18] it was 0%. Besides, the “%Inh” value is given as 45% in [19] and 0% in [20].
Regarding `Fc1ccc(-c2nn3cccc(F)c3c2-c2ccncc2)cc1` [GW475620], the “%Inh” value in assay [1] came to 0%; in [2] it was 16%; in assay [3], 0%; in assay [4], 5%; in [5], 0%; in assay [6] it was 28%. Also, the “%Inh” value amounted to 1% in assay [7]; 14% in assay [8]; 0% in assay [9]; 0% in assay [10]; 0% in assay [11]; 0% in [12]. For the same compound, the “%Inh” value came to 0% in [13]; 22% in assay [14]; 0% in assay [15]; 4% in [16]; 17% in [17]; 11% in assay [18]. Besides, the “%Inh” value in [19] is recorded as 7%; in assay [20], 1%.
For `Cc1ccc(NC(=O)Nc2ccccc2)cc1-c1ccc(C(=O)Nc2ccncc2)cc1` [GSK1398471], the “%Inh” value in [1] worked out at 0%; in assay [2] it was 0%; in assay [3], 9%; in [4] it was 0%; in [5] it was 0%; in [6], 0%. Besides, the “%Inh” value is given as 3% in assay [7]; 24% in [8]; 0% in assay [9]; 0% in [10]; 0% in assay [11]; 0% in assay [12]. Besides, the “%Inh” value in assay [13] came to 0%; in [14], 17%; in [15], 0%; in assay [16], 2%; in assay [17] it was 0%; in assay [18] it was 0%. Moreover, the “%Inh” value in [19] and in assay [20] was 0% in each case.
Consider `CNC(=O)c1ccc(C)c(-n2c(C)cc(OCc3ccc(F)cc3F)c(Br)c2=O)c1`, for which the “%Inh” value amounted to 0% in assay [1]; 6% in [2]; 3% in assay [3]; 0% in assay [4]; 0% in [5]; 1% in assay [6]. Besides, the “%Inh” value is 0% in assay [7]; 14% in assay [8]; 0% in [9]; 12% in [10]; 0% in [11]; 0% in assay [12]. The “%Inh” value in assay [13] is on record as 0%; in assay [14], 0%; in [15], 1%; in assay [16], 13%; in assay [17], 0%; in [18], 0%. The “%Inh” value is 1% in assay [19] and 0% in [20].
In the case of `COc1ccc(Nc2nccc(NCCNC(=O)Nc3cc(C)ccc3C)n2)cc1` [GSK1379899], the “%Inh” value was found to be 0% in [1]; 10% in assay [2]; 0% in [3]; 0% in assay [4]; 0% in assay [5]; 0% in assay [6]. Further, the “%Inh” value in assay [7] was 0%; in [8] it was 24%; in [9] it was 0%; in assay [10] it was 0%; in assay [11], 0%; in [12], 0%. The “%Inh” value in assay [13] turned out to be 1%; in assay [14] it was 0%; in [15], 16%; in assay [16], 7%; in [17], 0%; in assay [18], 0%. For the same compound, the “%Inh” value in assay [19] and in assay [20] was 0% throughout.
On to `O=C(Nc1n[nH]c2nc(-c3cccs3)c(Br)cc12)C1CCCC1` [SB-743341], for which the “%Inh” value in assay [1] came out at 15%; in assay [2], 20%; in assay [3], 23%; in assay [4] it was 1%; in [5] it was 0%; in assay [6], 1%. In addition, the “%Inh” value in assay [7] was determined as 33%; in assay [8] it was 5%; in assay [9] it was 18%; in assay [10] it was 38%; in assay [11], 0%; in [12] it was 0%. Further, the “%Inh” value in [13] is 0%; in assay [14], 0%; in [15] it was 0%; in assay [16] it was 25%; in [17], 19%; in [18], 7%. Further, the “%Inh” value came out at 33% in [19] and 15% in assay [20].
As to `Cc1cnc(N)c(/C=C/c2cncc(C(=O)NCCc3ccc(Cl)cc3Cl)c2)c1.Cl` [GSK190937], the “%Inh” value was found to be 34% in [1]; 0% in assay [2]; 1% in [3]; 5% in assay [4]; 0% in assay [5]; 28% in assay [6]. In addition, the “%Inh” value in assay [7] stood at 2%; in assay [8] it was 22%; in assay [9], 9%; in assay [10] it was 0%; in assay [11], 11%; in [12], 0%. The “%Inh” value in [13] amounted to 25%; in assay [14] it was 12%; in [15], 18%; in assay [16], 1%; in [17], 0%; in [18] it was 0%. For the same compound, the entries for the “%Inh” value in assay [19] and in assay [20] were 20% and 0%, respectively.

The values above are taken from article PMC5540273 (PLoS ONE, 2017).
